CBFb-RUNX1 inh – qHTS Assay for Compounds Blocking the Interaction Between CBF-beta and RUNX1 for the Treatment of Acute Myeloid Leukemia. Runt-related transcription factor 1 (Homo sapiens) + Core-binding factor subunit beta …. AlphaScreen CBFb-His/RUNX1-biotin binding, biochemical. Potency, µM (highest dose often 59.8 µM), usual class: inhibitors. 230,000 tested, under 10 active
Target sequence (Q01196 whole entry, looked up): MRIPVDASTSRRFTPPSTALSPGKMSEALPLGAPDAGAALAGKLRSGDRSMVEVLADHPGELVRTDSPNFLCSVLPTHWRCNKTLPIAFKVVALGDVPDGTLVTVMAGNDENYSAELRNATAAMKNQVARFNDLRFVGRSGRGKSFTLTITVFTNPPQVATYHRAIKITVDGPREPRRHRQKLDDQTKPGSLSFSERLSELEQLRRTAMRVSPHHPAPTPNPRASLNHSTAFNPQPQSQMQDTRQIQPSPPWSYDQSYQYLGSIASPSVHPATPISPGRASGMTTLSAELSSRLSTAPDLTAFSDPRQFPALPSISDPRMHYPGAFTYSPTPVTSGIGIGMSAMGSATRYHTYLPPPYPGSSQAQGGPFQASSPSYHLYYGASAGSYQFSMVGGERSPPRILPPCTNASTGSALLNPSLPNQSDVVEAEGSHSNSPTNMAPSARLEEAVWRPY
Target sequence (Q13951 whole entry, looked up): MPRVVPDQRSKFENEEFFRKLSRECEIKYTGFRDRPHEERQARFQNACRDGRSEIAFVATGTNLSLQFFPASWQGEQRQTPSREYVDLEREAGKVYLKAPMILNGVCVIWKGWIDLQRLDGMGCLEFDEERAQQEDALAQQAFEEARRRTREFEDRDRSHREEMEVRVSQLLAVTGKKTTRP
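Read-out: AlphaScreen. Format: His-CBF-beta with biotinylated RUNX1 (30 nM each) preincubated 20 min, compound 15 min, Ni-chelate plus streptavidin beads 90 min; room temperature throughout.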
RORg inh – qHTS for inhibitors of ROR gamma transcriptional activity. Potency, µM (top dose mostly 53.6 µM), most hits filed as inhibitors. AID 2551, 2010. Nuclear receptor ROR-gamma (Mus musculus), P51450. 5.4% of 310,000 active. Drosophila S2 Gal4-RORgamma UAS-luciferase reporter, 20 h; note: nearly all actives have a fitted effect of over 60% in size
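Luciferase reporter read in Schneider cells carrying Gal4-RORγ (mouse) and UAS-Photinus luciferase; cells given compound 1 h before 700 uM copper sulfate induction, then incubated 20 h at ambient temperature.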
CtBP-E1A inh – qHTS Assay for Inhibitors of the CtBP/E1A Interaction | 0.49% of 340,000 active | activity change, % (test concentration not listed) | CtBP / adenovirus E1A interaction (AlphaScreen) | AlphaScreen GST-E1A/His-CtBP binding, 1536-well; stronger effect = lower value | AID 651724, 2012; in the data active = activity change below about -65%; inconclusive = mostly about -30% to -63%
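GST-E1A and His-tagged CtBP (125 nM each as 5X stock) were preincubated with pin-transferred compound for 2 h at 37 °C in the dark, then glutathione donor and nickel acceptor beads were added for 1 h before AlphaScreen reading.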
MBNL1 CUG block – qHTS Assay for Inhibitors of MBNL1-poly(CUG) RNA binding; Muscleblind-like protein 1 (Homo sapiens), Q9NR56; TR-FRET MBNL1-His/biotin-(CUG)12 binding, 665/545 ratio; Potency, µM (series often up to 57.5 µM), actives largely listed as inhibitors; 0.036% of 280,000 active; active = well fitted inhibition curve with a large enough effect in the signal ratio, with a control signal flat, not every such curve was filed as active; inconclusive = small, poorly fitted or top-dose-only effect, or effect the other way, or a change in a side signal; inactive = no such curve, though single readings can be large or run the other way; the % refers to the signal ratio
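Inhibition of protein-RNA binding appears as loss of TR-FRET between terbium anti-His antibody on MBNL1-His and streptavidin-XL665 on biotin-(CUG)12. Activity is normalized to buffer-only and uninhibited-complex controls.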
Gal4-VP16 FLuc – VP16 counterscreen qHTS for inhibitors of ROR gamma transcriptional activity; Drosophila S2 Gal4-VP16 UAS-luciferase, luminescence, 20 h; Potency, µM (series often up to 53.6 µM), most hits filed as inhibitors; 3.5% of 310,000 active; AID 2546, 2010;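 note: Gal4-VP16 expression switched on by copper sulfate through the metallothionein promoter; nearly all actives have a fitted effect of over 50% in size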
Six1-Eya2 blk – qHTS Assay for Inhibitors of the Six1/Eya2 Interaction. AlphaScreen GST-Six1/His-Eya2 binding, biochemical; stronger effect = lower value. activity change, % (concentration not given with the values). 0.56% of 360,000 active; in the data active = activity change below about -65%; inconclusive = mostly about -30% to -63%
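Six1/Eya2 binding was read as AlphaScreen signal after compounds were pinned into GST-Six1 plus His-tagged Eya2 (5X stock 250/500 nM) in pH 8.0 Tris/NaCl/TCEP buffer, beads added, then incubated 1 h, 37 C, dark.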
Of the large screens only hits and unclear results are named; the others gave an inactive call; ! = not active in a repeat. Sampled rows, rich in hits. Any-hit rate of the full collection: about 5.5%. Unless noted, calls come from the whole dose curve; as a rule, active = well fitted curve in the direction sought with a large enough effect; inconclusive = small, poorly fitted or top-dose-only effect, or another doubt; inactive = no such curve, though single readings can be large; an effect the other way counts as inactive or inconclusive.

Cc1cc(C)cc(C(=O)Nc2nc3ccccc3[nH]2)c1	RORg inh 6.3µM, Gal4-VP16 FLuc 10µM (no result: CBFb-RUNX1 inh)
c1ccc(-c2nnc3sc(-c4ccncc4)nn23)cc1	CtBP-E1A inh inconclusive, Six1-Eya2 blk inconclusive
Cc1ccc2c(Cl)cc(Cl)c(OCC(=O)Nc3cccc(S(N)(=O)=O)c3)c2n1	RORg inh 14.1µM, Gal4-VP16 FLuc inconclusive
COc1cccc(-c2cc(C(=O)N3CCN(c4ncccn4)CC3)c3ccccc3n2)c1	RORg inh inconclusive
C=CCOc1c(CNc2cccc(C(=O)O)c2)cccc1OC	RORg inh 10µM, Gal4-VP16 FLuc inconclusive
COc1ccc2c(c1-c1c3c(cc(Br)c1OC)CCCC3)CCCC2	none (no result: CtBP-E1A inh, MBNL1 CUG block, Six1-Eya2 blk)
COC(=O)[C@]12CCCCC=C1N(CCC1=CCCCC1)C(=O)[C@H](CC(=O)NCc1ccccc1)C2	none (no result: CBFb-RUNX1 inh, RORg inh, MBNL1 CUG block, Gal4-VP16 FLuc)
COc1ccc(N=C2S/C(=C\c3ccc(OCC(=O)O)cc3)C(=O)N2CCc2c[nH]c3ccccc23)cc1	Six1-Eya2 blk -80
CCCNC(=O)C1(C)CCN1C(=O)Cc1ccc(C(C)C)cc1 (stereo unspecified)	none (no result: CBFb-RUNX1 inh, RORg inh, MBNL1 CUG block, Gal4-VP16 FLuc)
C/C(=N\Nc1nc2ccccc2[nH]1)c1ccc(C)o1	RORg inh 14.1µM, Gal4-VP16 FLuc inconclusive
Cc1[nH]n2c(=O)cc(C(C)(C)C)nc2c1-c1ccccc1	RORg inh 1.4µM, Gal4-VP16 FLuc 3.2µM
Cc1ccc(C(C(=O)NCc2ccco2)N(C(=O)CNC(=O)c2cccs2)c2c(C)cccc2C)cc1 (stereo unspecified)	RORg inh inconclusive, Gal4-VP16 FLuc 15.8µM (no result: MBNL1 CUG block)
COc1ccc(NC(=S)Nc2ccccn2)cc1	RORg inh 2.82µM, Gal4-VP16 FLuc 7.08µM
S=c1nc(NCc2cccc(Cl)c2)c2ccccc2[nH]1	RORg inh 4µM, Gal4-VP16 FLuc 8.9µM (no result: CBFb-RUNX1 inh)
CCc1ccc(C(=O)Nc2nc3ccccc3[nH]2)cc1	RORg inh 2.2µM, Gal4-VP16 FLuc 4µM (no result: CBFb-RUNX1 inh)
Cc1ccc(/C=C2\SC(=S)N(CCCC(=O)Nc3cccnc3)C2=O)cc1	RORg inh 6.3µM, Gal4-VP16 FLuc 2.2µM (no result: CBFb-RUNX1 inh)
CCOc1cc(C(=O)NCCC(=O)N2CCC3(CC2)NCCc2[nH]cnc23)cc(OCC)c1OCC	none (no result: CBFb-RUNX1 inh)
CC1=NN(C(=O)c2cccnc2)C(O)(C(F)(F)F)C1 (stereo unspecified)	RORg inh 7.9µM, Gal4-VP16 FLuc 13µM
CCCCCCN1CCN(C2CN(Cc3cn(CCCC(=O)OC)nn3)S(=O)(=O)C2)CC1 (stereo unspecified)	none (no result: CBFb-RUNX1 inh, RORg inh, MBNL1 CUG block, Gal4-VP16 FLuc)
COc1ccc(/C=N/NC(=O)c2ccccc2)cc1CN1CCN(c2ccc(F)cc2)CC1	none
CCCS(=O)(=O)NC(=O)C1(C)CCN(C(=O)c2cccs2)C1 (stereo unspecified)	none (no result: CBFb-RUNX1 inh, RORg inh, MBNL1 CUG block, Gal4-VP16 FLuc)
CCOC(=O)c1sc2nc(C)nc(SCC(=O)N(C)C3CCS(=O)(=O)C3)c2c1C (stereo unspecified)	RORg inh 12.6µM (no result: MBNL1 CUG block)
COc1ccc2[nH]c(-c3ccc(C)cc3)cc(=O)c2c1	RORg inh 10µM, Gal4-VP16 FLuc 7.94µM
CCOc1cc(C2C(C#N)=C(N)SC(N)=C2C#N)ccc1OCCN1CCOCC1	RORg inh inconclusive
Oc1ccc(/C=C/c2cc(O)cc(O)c2)cc1	CBFb-RUNX1 inh inconclusive, RORg inh 2µM, MBNL1 CUG block inconclusive, Gal4-VP16 FLuc 14µM!
O=C1NC[C@@H](CCCCN2C[C@H](Cc3ccccc3)N(CCc3ccccc3)C(=O)C2=O)N(CCc2ccccc2)C1=O	none (no result: CBFb-RUNX1 inh, RORg inh, MBNL1 CUG block, Gal4-VP16 FLuc)
CN(CC(=O)Nc1ccc(Cl)c(S(=O)(=O)N(C)C)c1)Cc1ccccc1	RORg inh inconclusive, Gal4-VP16 FLuc inconclusive (no result: CBFb-RUNX1 inh)
CCCCN(C)CCCNC(=O)c1cn(CC)c2ccc(S(=O)(=O)N3CCOCC3)cc2c1=O	none (no result: CBFb-RUNX1 inh)
O=C1C(=C(c2ccccc2)c2ccccc2)Nc2ccccc21	CBFb-RUNX1 inh inconclusive, CtBP-E1A inh inconclusive, MBNL1 CUG block inconclusive, Six1-Eya2 blk -70
OB(O)c1ccc(Cl)s1	none (no result: CtBP-E1A inh, MBNL1 CUG block, Six1-Eya2 blk)
COc1cc(NC(=O)COc2cc(O)c3c(c2)OC(C)(C)CC3=O)cc(OC)c1OC	RORg inh inconclusive, Gal4-VP16 FLuc 2.5µM (no result: CBFb-RUNX1 inh)
NC1=CC(=O)c2cccc3cccc1c23	RORg inh 11µM, MBNL1 CUG block inconclusive, Gal4-VP16 FLuc 22µM (no result: CtBP-E1A inh, Six1-Eya2 blk)
CC(=O)Nc1nc2cc3c(cc2s1)OCCO3	RORg inh inconclusive (no result: CBFb-RUNX1 inh)
CCn1c(NC(=O)/C=C/c2ccc(F)cc2)nc2ccccc21	RORg inh 1.3µM, Gal4-VP16 FLuc inconclusive (no result: CBFb-RUNX1 inh)
COc1ccc(CNC(=S)N/N=C/c2ccc(O)c(OC)c2)cc1	RORg inh 10µM, Gal4-VP16 FLuc 15.8µM
COc1cc2[nH]c(=S)nc(NCc3cccc(Cl)c3)c2cc1OC	RORg inh 3.2µM, MBNL1 CUG block inconclusive, Gal4-VP16 FLuc 7.9µM, Six1-Eya2 blk inconclusive (no result: CBFb-RUNX1 inh, CtBP-E1A inh)
C[C@](N)(C(=O)O)c1ccc(-c2nn[nH]n2)cc1	none (no result: CtBP-E1A inh, MBNL1 CUG block, Six1-Eya2 blk)
COc1ccc(C(=O)c2sc(NC(C)C)nc2N)cc1OC	Gal4-VP16 FLuc inconclusive
C[C@H](CO)N1C[C@H](C)[C@H](CN(C)Cc2cncnc2)Oc2cc(Br)ccc2S1(=O)=O	none (no result: CBFb-RUNX1 inh, RORg inh, MBNL1 CUG block, Gal4-VP16 FLuc)
